Assay results as given in the supplement of paper PMC3334620.
In all, about 33,000 sequences were measured (“E-score (-0.5 to 0.5)”: median about -0.054, highest 2% from about 0.35 on). What follows is part of a selection rich in the highest values, with near analogues and random picks from the rest.

target: T1, Stb5 (UniProt P38699); assay: PBM E-score (8-mer binding enrichment) (E-score (-0.5 to 0.5)); higher = stronger / more preferred TF binding; conditions: protein concentration: 200 nM; construct: GST-full length
T1 sequence: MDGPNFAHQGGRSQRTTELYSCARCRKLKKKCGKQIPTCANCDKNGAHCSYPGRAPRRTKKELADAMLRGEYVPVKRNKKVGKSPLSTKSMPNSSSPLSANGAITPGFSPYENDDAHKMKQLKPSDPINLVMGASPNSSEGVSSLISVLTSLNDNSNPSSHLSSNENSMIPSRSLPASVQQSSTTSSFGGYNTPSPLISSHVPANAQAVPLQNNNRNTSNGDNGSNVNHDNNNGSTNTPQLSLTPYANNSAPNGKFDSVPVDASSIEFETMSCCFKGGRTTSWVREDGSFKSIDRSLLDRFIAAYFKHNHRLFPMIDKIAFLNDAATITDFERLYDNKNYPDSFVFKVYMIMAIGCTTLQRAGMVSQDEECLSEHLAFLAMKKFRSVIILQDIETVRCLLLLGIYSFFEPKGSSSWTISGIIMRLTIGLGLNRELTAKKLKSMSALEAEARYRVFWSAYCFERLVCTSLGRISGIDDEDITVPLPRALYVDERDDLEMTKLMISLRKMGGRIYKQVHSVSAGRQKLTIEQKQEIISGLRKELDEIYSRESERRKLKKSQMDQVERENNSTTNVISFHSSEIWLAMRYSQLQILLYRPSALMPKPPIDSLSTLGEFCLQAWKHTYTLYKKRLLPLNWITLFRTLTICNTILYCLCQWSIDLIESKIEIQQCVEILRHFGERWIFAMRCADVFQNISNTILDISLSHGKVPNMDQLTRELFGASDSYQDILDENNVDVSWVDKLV
Protocol: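 Universal 'all 10-mer' protein binding microarrays (Agilent AMADID 015681) probed with GST-tagged S. cerevisiae TFs (full-length or DBD) made by in vitro transcription/translation (PURExpress), about 100-200 nM. Bound TF was detected with fluorescent anti-GST. Each ungapped 8-mer (which stands for itself and its reverse complement) is scored by the PBM enrichment score (E-score), a modified Wilcoxon-Mann-Whitney statistic from -0.5 to +0.5, computed with the Universal PBM Analysis Suite. Scale: above 0.35 generally sequence-specific binding.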

| Sequence | PBM E-score |
| --- | --- |
| ACCACCGT | 0.354 |
| CCCGCCGG | 0.39 |
| AGAATGAT | -0.254 |
| AGGTACTA | 0.16 |
| CACCGTAC | 0.213 |
| AATTCCCG | 0.363 |
| CAAAGCCC | 0.285 |
| CGCCGTTC | 0.306 |
| CTAAGCCC | 0.324 |
| ACTGGCCG | -0.0443 |
| ATAGAGTG | -0.054 |
| ATGCCCGG | 0.318 |
| ATGAAAGC | -0.0893 |
| ATAAACCA | -0.078 |
| AAGGACCT | 0.00048 |
| ACACACCC | 0.0669 |
| AAAACCCT | -0.074 |
| ATCGCCGG | 0.368 |
| ATGAACGA | -0.0854 |
| ATTTAGAG | -0.138 |
| CGGATCTC | 0.103 |
| CGGGAATA | 0.456 |
| GTGGTCAA | -0.291 |
| CGCAGTTA | 0.359 |

| Sequence | PBM E-score |
| --- | --- |
| AGCCGACG | 0.232 |
| CGCTGGGC | 0.106 |
| AGGTATCC | -0.211 |
| ACTCCGCT | 0.392 |
| CCCTCCGG | 0.122 |
| CGTCTAAC | 0.0919 |
| CAGTCCGA | 0.273 |
| GACCGGAA | 0.21 |
| ACCGACAC | 0.361 |
| CGGAATTA | 0.417 |
| GCACGTGA | -0.337 |
| GAAGAATA | -0.123 |
| AGGCAACC | -0.251 |
| ATCCTTTC | -0.195 |
| ACCGCTCT | 0.226 |
| CTAATCCC | 0.354 |
| CTCATCGC | -0.0444 |
| GACTATAC | 0.0897 |
| GCGCCGCA | 0.268 |
| GCCCGACA | 0.334 |
| AAGCGTGC | -0.171 |
| AGGCGTCA | -0.0617 |
| ACTGAAGG | -0.139 |
| AGCGGGAA | 0.357 |

| Sequence | PBM E-score |
| --- | --- |
| GGACAAAC | 0.0886 |
| CAGAGTAC | -0.0917 |
| GTCCACAC | 0.162 |
| AGACTTAA | -0.288 |
| GGTATTAA | 0.404 |
| AGACCGGC | 0.313 |
| ACGCCAGC | -0.181 |
| GCCGCAAA | 0.182 |
| CACCGCCC | 0.41 |
| AGCGGCAA | 0.2 |
| ACACGGCC | 0.116 |
| GTATCGGA | 0.263 |
| GGTGTTTA | 0.425 |
| ACATAGAA | -0.0458 |
| ACGTTGAA | -0.0556 |
| ACCGGGTC | 0.19 |
| ATGTGCTC | -0.151 |
| AGTGAAGA | -0.155 |
| ACGGTACT | 0.389 |
| AGCCCCGG | 0.404 |
| ACGCCCCG | 0.188 |
| AAGCCCAT | -0.0309 |
| GCCGCCAC | 0.191 |
| GCACCGGC | 0.353 |

| Sequence | PBM E-score |
| --- | --- |
| ATTGCCGA | 0.318 |
| AACTCTAG | -0.33 |
| CACACCGC | 0.394 |
| ATCGGACG | 0.305 |
| CGGCCTCC | 0.129 |
| ACCACAGA | -0.0655 |
| GGCATTCA | 0.0519 |
| CGTCCGCC | 0.338 |
| TGGAATAA | -0.14 |
| ACGCTTAG | -0.072 |
| AGTAGTTG | -0.0997 |
| AGGGCCTA | 0.0959 |
| AGGCCTCA | -0.264 |
| CATCACCG | 0.251 |
| ACCGACGA | 0.354 |
| AGTCGGTA | 0.36 |
| CTCCCCGC | 0.248 |
| GGGTCCGA | 0.332 |
| ATCTCCGA | 0.394 |
| ACTTAAAC | -0.0316 |
| ATGCCCGC | 0.366 |
| CGGGCTTC | 0.293 |
